ATXN viability: Viability Counterscreen for Primary qHTS for Inhibitors of ATXN expression. 400,000 compounds, 0.49% hits. Potency, µM (titrated, usually from 56.7 µM), hits mostly cytotoxic. AID 651635, 2014. S2 cells (HEK-293 line with an ATXN2-luciferase reporter) viability, CellTiter-Fluor protease fluorescence, 24 h; note: nearly all actives have a fitted effect of over 40% in size
ATXN2 expr inh: Primary qHTS for Inhibitors of ATXN expression; AID 1745845, 2022; 360,000 compounds, 0.72% hits; Potency, µM (titrated, usually from 57 µM), for inactives: top-dose activity change, negative = inhibition, usual class: inhibitors; HEK-293 ATXN2-luciferase reporter, luminescence, 24 h; note: % is set by controls: 0 for no effect and ±100 for the full control effect; nearly all actives have a fitted effect of over 55% in size
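qHTS (up to 57 uM final) was run with 24 h compound exposure of reporter cells at 37 °C. Each well was multiplexed: SteadyGlo luminescence measured ATXN2-luciferase expression after a fluorogenic Gly-Phe-AFC viability readout (25 uM final).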
TGFb inhibitor: qHTS for Inhibitors of TGF-b; HepG2 CAGA-GFP TGF-b/SMAD3 reporter, GFP fluorescence, 18 h; TGF-beta stimulated, 500 pg/mL final; 410,000 compounds, 1.2% hits; AID 588855, 2011; Potency, µM (highest dose often 46.1 µM), for the others: at the highest dose activity, negative = inhibition, usual class: inhibitors; note: % is set by controls: 0 for no effect and ±100 for the full control effect; nearly all actives have a fitted effect of over 65% in size
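First, reporter cells (HEPG2 CAGA-GFP) rested 2 h at 37 degrees C. Next, compounds were pinned in and TGF-beta added to 500 pg/mL final. After 18 h, GFP was imaged per cell and summed per well.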
VP16 counter: VP16 counterscreen qHTS for inhibitors of ROR gamma transcriptional activity. Potency, µM (top dose mostly 53.6 µM), inactives show top-dose activity, negative = inhibition, usual class: inhibitors. 310,000 compounds, 3.5% hits. AID 2546, 2010. Drosophila S2 Gal4-VP16 UAS-luciferase, luminescence, 20 h;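 note: Gal4-VP16 expression switched on by copper sulfate through the metallothionein promoter; % is set by controls: 0 for no effect and ±100 for the full control effect; nearly all actives have a fitted effect of over 50% in size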
HepG2 tox: qHTS for Inhibitors of TGF-b: Cytotox Counterscreen. Potency, µM (top dose mostly 46.1 µM), for inactives: top-dose activity change, negative = cytotoxicity, hits mostly cytotoxic. 410,000 compounds, 0.76% hits. HepG2 CAGA-GFP viability, ATP luminescence, 18 h
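HepG2 CAGA-GFP cells (1000/well, DMEM with 1% FBS) received compound, then TGF-beta at 500 pg/mL final, and were incubated 18 hours at 37 degrees C. Viability was read by CellTiter-Glo luminescence. Media-only wells were set as complete cell-killing and DMSO as no toxicity.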
RORgamma inh: qHTS for inhibitors of ROR gamma transcriptional activity | Drosophila S2 Gal4-RORgamma UAS-luciferase reporter, 20 h | Potency, µM (top dose mostly 53.6 µM), for the others: at the top dose activity change, negative = inhibition, actives largely listed as inhibitors | 310,000 compounds, 5.4% hits | AID 2551, 2010; note: % is set by controls: 0 for no effect and ±100 for the full control effect; nearly all actives have a fitted effect of over 60% in size
Target sequence (P51450 whole entry, looked up, the tested form may be a part): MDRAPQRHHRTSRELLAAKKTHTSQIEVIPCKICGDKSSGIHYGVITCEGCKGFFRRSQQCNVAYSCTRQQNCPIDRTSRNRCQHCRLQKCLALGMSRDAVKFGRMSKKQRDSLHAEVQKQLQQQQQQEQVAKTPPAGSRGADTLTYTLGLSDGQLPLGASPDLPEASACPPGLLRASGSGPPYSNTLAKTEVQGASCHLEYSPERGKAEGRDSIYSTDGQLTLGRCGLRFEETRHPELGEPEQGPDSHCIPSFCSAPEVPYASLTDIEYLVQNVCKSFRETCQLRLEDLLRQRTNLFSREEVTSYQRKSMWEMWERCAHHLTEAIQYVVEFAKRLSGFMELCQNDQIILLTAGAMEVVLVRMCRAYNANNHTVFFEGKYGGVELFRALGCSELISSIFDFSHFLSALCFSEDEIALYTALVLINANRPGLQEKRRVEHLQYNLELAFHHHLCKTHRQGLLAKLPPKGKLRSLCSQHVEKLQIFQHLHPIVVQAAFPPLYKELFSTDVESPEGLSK
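A Gal4/UAS one-hybrid system in insect cells: metallothionein-promoter Gal4–ROR gamma fusion plus Photinus luciferase reporter. Copper sulfate 700 uM final, 20 hr ambient incubation, luminescent detection after 10 min with reagent.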
An asterisk follows results filed as active; i = inactive; ? = inconclusive; nt = not tested or not shown; ! = a repeat was not active; [ ] = another dose, or the depositor's remark. Only some compounds are listed: those with a hit (about 6.1% of all), similar ones and a draw of the others. Calls come from the whole dose curve; as a rule, active = well fitted curve in the direction sought with a large enough effect; inconclusive = small, poorly fitted or top-dose-only effect, or another doubt; inactive = no such curve, though single readings can be large; an effect the other way counts as inactive or inconclusive. Potency is the fitted concentration of half-maximal effect.

SMILES | ATXN viability | ATXN2 expr inh | TGFb inhibitor | VP16 counter | HepG2 tox | RORgamma inh
COc1cccc2[nH]c3c(N4CCc5ccccc5C4)ncnc3c12 | i | -35% | 19% | -1% | 0% | 16%
COc1ccc(S(=O)(=O)NCCc2ccc(F)cc2)cc1 | i | -7% | -6% | 0% | -16% | 19%
CCOC(=O)c1ccc(OCC(=O)c2ccc(O)cc2O)cc1 | ? | 6% | 3% | 1.1µM* | -28% | 0.25µM*
O=C(Cn1cccc1C(=O)c1ccccc1)NCCCN1CCOCC1 | i | 0% | 2% | 1% | -14% | 6%
O=C(C1CCN(S(=O)(=O)c2cccc3nonc23)CC1)N1CCN(c2ccc(F)cc2)CC1 | i | -25% | ? | nt | -19% | nt
CCCn1c(=O)c(C(=O)Nc2cccc(C)c2)c(O)c2ccccc21 | ? | nt | 1% | 13µM* | -2% | ?
Cc1noc(-c2ccc(N(C)Cc3ccccc3)c([N+](=O)[O-])c2)n1 | i | 37% | ? | nt | -18% | nt
CC(C)(C)c1ccc(C(=O)NCC2CCCN2S(=O)(=O)c2ccccc2)cc1 (configuration not stated) | i | 6% | -18% | nt | -14% | nt
CC[C@@H]1[C@H]2CCCC(=O)N3CC[C@@H](C[C@@H]1OC(=O)Nc1ccc4c(c1)OCO4)[C@@H]23 | nt | nt | -23% | nt | -15% | nt
CCC(=O)NC(c1cccs1)c1cc([N+](=O)[O-])c2cccnc2c1OC (configuration not stated) | i | 6% | -7% | nt | -10% | nt
C[C@@H]1C(c2ccccc2)=NN(c2ccccc2)[C@H]1C(=O)N1CCOC1=O | i | 11% | 6% | 8% | 0% | 29%
COc1ccc(-c2nc(CSc3nnc(C)n4c3cc3sccc34)c(C)o2)cc1 | nt | nt | ? | nt | -17% | nt
NNc1nc(-c2ccccc2)c2cc(Br)ccc2n1 | i | -18% | 4% | -14% | -17% | 2.5µM*
CCCCCCCOc1ccc(CC(=O)NO)cc1 | nt | nt | 16% | nt | 4% | nt
Cc1ccc(C(c2nnnn2CCc2ccccc2)N2CCC(C)CC2)cc1 (configuration not stated) | i | -16% | ? | 14µM* | -30% | ?
COc1cccc(/C=N\NC(=O)C2C(=O)NCC2c2ccccc2)c1O (configuration not stated) | i | -29% | 6% | ? | 1% | 8.9µM*
COc1ccc(S(=O)(=O)N2CCC(C)CC2)cc1OC | i | nt | 0% | -7% | -5% | 1%
Cc1cccc(NC(=S)NC(=O)c2ccco2)c1C | i | 12% | 0% | 11µM* | 2% | 3.5µM*
O=S(=O)(NC(=S)NC1CCCCC1)c1ccc(Cl)cc1 | i | nt | -5% | 5.6µM* | 12% | 2.2µM*
COc1ccc(OCC(=O)Nc2ccc3c(c2)nc(CCN2CCN(c4ccccn4)CC2)n3C)cc1 | ? | nt | -11% | nt | -9% | nt
NCCSc1nc2ccccc2s1 | nt | nt | -14% | nt | -28% | nt
COCCCn1c(N)c(-c2nc3ccccc3n2C)c2nc3ccccc3nc21 | nt | ? | -19% | 7.1µM* | -6% | 4µM*
CC(NCC(O)COc1ccc2ccccc2c1)c1ccccc1 (configuration not stated) | ? | 18µM* | ? | -2% | 11µM* | -27%
O=C(O)c1ccc(Nc2c3ccccc3nc3ccccc23)cc1 | nt | 7% | 0% | 20µM* | -29% | ?
CS(=O)(=O)Nc1cccc(-c2nccc(Nc3ccc(F)cc3)n2)c1 | nt | nt | nt | 2% | nt | ?
SMILES | ATXN viability | ATXN2 expr inh | TGFb inhibitor | VP16 counter | HepG2 tox | RORgamma inh
O=C1[C@H]2[C@H](C=CC[C@H]2C(=O)N2CCN(c3ccccc3)CC2)CCN1Cc1ccc(Cl)c(Cl)c1 | ? | ? | 10µM*! | nt | -13% | nt
CC(C)(C)OC(=O)NCCCCCNC(=O)c1[nH]cnc1C(=O)Nc1ccc(Cl)cc1 | ? | ? | ? | nt | 18µM* | nt
CCN(CCCn1c(=S)[nH]c2ncccc2c1=O)c1ccccc1 | i | -11% | -14% | 4µM* | -44% | 1.4µM*
CO[C@H]1[C@H](NC(=O)C(C)C)c2ccccc2C12CCN(Cc1c(C)nn(C)c1Cl)CC2 | i | nt | nt | nt | nt | nt
S=c1[nH]nc(-c2cc(-c3ccccc3)n[nH]2)n1/N=C/C=C/c1ccccc1 | i | 2% | 0% | 18% | -29% | -43%
CCCCCN(C(=O)NC(=O)Nn1cnnc1)S(C)(=O)=O | i | 3% | -5% | 2% | -6% | -2%
COc1ccccc1OCC(=O)Nc1cc(Cl)ccc1Oc1ccccc1 | i | -7% | 8% | -18% | 11% | ?
COc1cccc([C@@H](C)NCCCc2ccccc2Cl)c1 | nt | 4% | nt | nt | nt | nt
CCc1ccc(C(C)NC(=S)NC2CCCCC2)cc1 (configuration not stated) | i | -38% | ? | 3.2µM* | -44% | 2.2µM*
O=C(CSc1ccc2nc(-c3ccccc3)cn2n1)Nc1cccc(F)c1 | i | 97% | -6% | nt | -19% | nt
CC(C)(C)c1ccc(-c2noc(CCC(=O)NCc3ccco3)n2)cc1 | i | nt | -17% | 4µM* | -11% | 0.32µM*
CC(C=CC1=C(C)CCCC1(C)C)=CC=CC(C)=CC(=O)Nc1ccc(O)cc1 | nt | 50µM* | nt | nt | nt | nt
OC(COCC(F)(F)C(F)(F)C(F)(F)C(F)F)Cn1c2ccc(Cl)cc2c2cc(Cl)ccc21 (configuration not stated) | ? | ? | 10µM* | ? | -117% | ?
COCC(=O)OC1CCn2c1nc1c2C(=O)C(C)=C(NC(C)=O)C1=O (configuration not stated) | nt | 10µM* | ? | nt | -87% | nt
CCOc1ccc(CNC(=O)CCc2c(C)nn(-c3ccc(N4CCOCC4)nn3)c2C)cc1 | i | 13% | 6% | nt | -10% | nt
Cc1cc(C(=O)Nn2c(-c3ccc(Br)cc3)nc3ccccc3c2=O)ccc1[N+](=O)[O-] | i | 0% | 13µM* | ? | -31% | ?
N/C(=N\N=Cc1ccc2c(c1)OCO2)NN=Cc1ccc2c(c1)OCO2 | 30µM* | 0% | ? | nt | -42% | nt

High-throughput results from PubChem BioAssay.
